What all share (parameters): scale not given: direction of the effect not stated beside the values
In test [1] the target is Protein translocase subunit SecA (Escherichia coli (strain K12)) (UniProt P10408). In words: Assay to Identify E. coli SecA ATPase Inhibitors. Particulars: 30 µM. The class given is functional.
The target of test [2] is T1, Ubiquitin-activating enzyme e1, putative (Leishmania donovani (strain BPK282A1)) (UniProt E9BSI1).
T1 sequence (whole entry): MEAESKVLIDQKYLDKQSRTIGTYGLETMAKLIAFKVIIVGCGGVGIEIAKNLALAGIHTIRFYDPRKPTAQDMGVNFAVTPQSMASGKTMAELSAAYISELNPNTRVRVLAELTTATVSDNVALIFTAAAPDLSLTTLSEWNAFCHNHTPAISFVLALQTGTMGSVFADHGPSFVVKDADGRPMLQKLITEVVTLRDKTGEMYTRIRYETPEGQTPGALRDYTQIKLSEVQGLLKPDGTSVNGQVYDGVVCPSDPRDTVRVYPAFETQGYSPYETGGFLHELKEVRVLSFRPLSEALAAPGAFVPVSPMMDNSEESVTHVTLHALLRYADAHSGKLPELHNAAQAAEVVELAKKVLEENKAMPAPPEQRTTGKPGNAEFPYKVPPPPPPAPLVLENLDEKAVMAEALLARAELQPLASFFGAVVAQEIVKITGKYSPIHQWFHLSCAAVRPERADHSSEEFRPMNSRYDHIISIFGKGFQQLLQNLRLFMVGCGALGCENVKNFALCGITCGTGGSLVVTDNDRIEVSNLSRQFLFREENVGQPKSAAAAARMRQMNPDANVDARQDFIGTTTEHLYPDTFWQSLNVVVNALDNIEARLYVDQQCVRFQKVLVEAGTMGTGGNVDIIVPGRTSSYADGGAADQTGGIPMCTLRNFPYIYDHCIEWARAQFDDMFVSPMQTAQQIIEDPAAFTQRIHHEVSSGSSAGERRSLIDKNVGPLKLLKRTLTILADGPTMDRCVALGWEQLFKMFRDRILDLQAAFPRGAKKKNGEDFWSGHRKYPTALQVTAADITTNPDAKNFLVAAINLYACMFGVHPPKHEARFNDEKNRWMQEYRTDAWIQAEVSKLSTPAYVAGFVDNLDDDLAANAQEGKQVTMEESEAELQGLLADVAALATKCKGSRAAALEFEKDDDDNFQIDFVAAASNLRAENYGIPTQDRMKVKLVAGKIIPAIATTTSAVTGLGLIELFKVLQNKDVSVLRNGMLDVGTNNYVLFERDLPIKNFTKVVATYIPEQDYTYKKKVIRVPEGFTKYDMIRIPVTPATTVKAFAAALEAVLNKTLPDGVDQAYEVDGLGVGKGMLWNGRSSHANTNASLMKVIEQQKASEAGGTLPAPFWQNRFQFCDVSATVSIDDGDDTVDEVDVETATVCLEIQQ
In words: Leishmania donovani Ubiquitin Activating Enzyme (LdE1). The class given is functional. Conditions: 30 µM.

The target in test [3] is AMP-activated protein kinase, AMPK (Homo sapiens) (UniProt P54646+O43741+P54619+Q9UGJ0+Q9Y478+Q13131+Q9UGI9). In words: AMP-dependent Kinase enzyme assay. An in vitro enzyme assay that detects ADP turnover that is directly proportional to AMPK activity. This uses naive AMPK that is activated during the assay with MK-8722. The class given is functional. Particulars: 30 µM.

The target in test [4] is Sialic acid-binding Ig-like lectin 9 (Homo sapiens) (UniProt Q9Y336). In words: Hs-Siglec9 ALPHAscreen SOP 20170721. Particulars: 10 µM. (Alpha assays give light when donor and acceptor beads are brought close together.)
The subject of another test is Trypanosoma cruzi. In words: Trypanosoma cruzi phosphomannomutase and mannose-1-phosphate guanylyltransferase assay. Conditions: 10 µM. The class given is functional.
In test [5] the target is T2, Arginase-2, mitochondrial (Homo sapiens) (UniProt P78540).
T2 sequence (whole entry): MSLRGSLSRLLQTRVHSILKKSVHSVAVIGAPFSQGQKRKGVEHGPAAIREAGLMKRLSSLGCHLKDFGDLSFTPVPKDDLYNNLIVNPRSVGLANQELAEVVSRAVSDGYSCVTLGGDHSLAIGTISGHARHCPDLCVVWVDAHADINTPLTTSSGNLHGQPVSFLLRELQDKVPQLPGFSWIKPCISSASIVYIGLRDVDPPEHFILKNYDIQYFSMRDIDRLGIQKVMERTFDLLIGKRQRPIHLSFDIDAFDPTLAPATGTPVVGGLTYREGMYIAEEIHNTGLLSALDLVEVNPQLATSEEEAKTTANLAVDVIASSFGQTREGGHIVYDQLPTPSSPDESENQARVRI
In words: in vitro enzyme assay to detect the production of urea directly proportional to the activity of Arginase II. Also: in the data most compounds retested in dose-response had high values. The class given is functional. Conditions: 33.3 µM.

For test [6], the target named is T3, Proteasome subunit beta (Trypanosoma cruzi) (UniProt O96673).
T3 sequence (whole entry): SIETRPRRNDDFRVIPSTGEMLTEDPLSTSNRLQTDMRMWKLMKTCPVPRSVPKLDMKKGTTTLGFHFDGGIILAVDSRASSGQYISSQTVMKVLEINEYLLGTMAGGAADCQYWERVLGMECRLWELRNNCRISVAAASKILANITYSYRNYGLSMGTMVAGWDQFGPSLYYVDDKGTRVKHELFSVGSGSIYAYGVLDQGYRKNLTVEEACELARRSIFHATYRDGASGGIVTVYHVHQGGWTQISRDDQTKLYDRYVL
In words: Trypanosoma cruzi proteasome chymotrypsin-like activity (TcProtChymo) assay. Also: in the data most compounds retested in dose-response had high values. Particulars: 9.37 µM. The class given is functional.

The species entered for the next test is Homo sapiens. In words: To identify inhibition of the IFN signalling (Jak-Stat) pathway via expression of an eGFP reporter gene under the control of an IFN-stimulated response element (ISRE) containing MxA promoter. Conditions: 30 µM. The class given is functional. (In a reporter assay the amount or activity of a reporter protein is the signal.)
For test [7], the target named is T4, Tyrosyl-tRNA synthetase, putative (Trypanosoma cruzi (strain CL Brener)) (UniProt Q4DSP6).
T4 sequence (whole entry): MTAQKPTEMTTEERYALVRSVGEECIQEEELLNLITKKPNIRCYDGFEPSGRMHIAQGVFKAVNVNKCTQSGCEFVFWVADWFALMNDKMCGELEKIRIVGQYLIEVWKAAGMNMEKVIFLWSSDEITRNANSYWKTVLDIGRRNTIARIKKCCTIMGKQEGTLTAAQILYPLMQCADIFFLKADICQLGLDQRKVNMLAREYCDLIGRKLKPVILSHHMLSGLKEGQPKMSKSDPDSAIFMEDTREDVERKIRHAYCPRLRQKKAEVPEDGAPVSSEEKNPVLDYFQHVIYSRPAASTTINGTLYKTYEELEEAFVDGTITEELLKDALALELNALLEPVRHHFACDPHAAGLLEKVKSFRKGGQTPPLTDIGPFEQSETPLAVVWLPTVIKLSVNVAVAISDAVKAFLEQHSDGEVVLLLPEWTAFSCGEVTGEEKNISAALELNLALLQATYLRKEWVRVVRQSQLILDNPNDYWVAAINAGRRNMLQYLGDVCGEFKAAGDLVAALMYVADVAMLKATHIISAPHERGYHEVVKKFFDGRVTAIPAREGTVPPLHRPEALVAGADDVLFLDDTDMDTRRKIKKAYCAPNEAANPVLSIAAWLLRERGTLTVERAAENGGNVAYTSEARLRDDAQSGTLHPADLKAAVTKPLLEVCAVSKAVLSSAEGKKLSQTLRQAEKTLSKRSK
In words: Trypanosoma cruzi tyrosyl tRNA synthetase (TcYRS) _High Tyrosine SOP. Also: in the data most compounds retested in dose-response had high values. The class given is functional. Conditions: 30 µM.

Test [8] deals with T4, Tyrosyl-tRNA synthetase, putative (Trypanosoma cruzi (strain CL Brener)). In words: Trypanosoma cruzi tyrosyl tRNA synthetase (TcYRS) SOP. The class given is functional. Conditions: 30 µM.
The target in test [9] is Chromo domain-containing protein 1 (Saccharomyces cerevisiae (strain ATCC 204508 / S288c) (Baker's yeast)) (UniProt P32657). In words: ScCHD-1 Enzyme Inhibition Assay. Also: in the data most compounds retested in dose-response had high values. The class given is functional. Particulars: 30 µM.

Each structure is given as a SMILES string. For some of these results: Results with a measured potency or affinity are listed apart.

Chain of Protein translocase subunit SecA (Escherichia coli (strain K12)) (P10408 whole entry): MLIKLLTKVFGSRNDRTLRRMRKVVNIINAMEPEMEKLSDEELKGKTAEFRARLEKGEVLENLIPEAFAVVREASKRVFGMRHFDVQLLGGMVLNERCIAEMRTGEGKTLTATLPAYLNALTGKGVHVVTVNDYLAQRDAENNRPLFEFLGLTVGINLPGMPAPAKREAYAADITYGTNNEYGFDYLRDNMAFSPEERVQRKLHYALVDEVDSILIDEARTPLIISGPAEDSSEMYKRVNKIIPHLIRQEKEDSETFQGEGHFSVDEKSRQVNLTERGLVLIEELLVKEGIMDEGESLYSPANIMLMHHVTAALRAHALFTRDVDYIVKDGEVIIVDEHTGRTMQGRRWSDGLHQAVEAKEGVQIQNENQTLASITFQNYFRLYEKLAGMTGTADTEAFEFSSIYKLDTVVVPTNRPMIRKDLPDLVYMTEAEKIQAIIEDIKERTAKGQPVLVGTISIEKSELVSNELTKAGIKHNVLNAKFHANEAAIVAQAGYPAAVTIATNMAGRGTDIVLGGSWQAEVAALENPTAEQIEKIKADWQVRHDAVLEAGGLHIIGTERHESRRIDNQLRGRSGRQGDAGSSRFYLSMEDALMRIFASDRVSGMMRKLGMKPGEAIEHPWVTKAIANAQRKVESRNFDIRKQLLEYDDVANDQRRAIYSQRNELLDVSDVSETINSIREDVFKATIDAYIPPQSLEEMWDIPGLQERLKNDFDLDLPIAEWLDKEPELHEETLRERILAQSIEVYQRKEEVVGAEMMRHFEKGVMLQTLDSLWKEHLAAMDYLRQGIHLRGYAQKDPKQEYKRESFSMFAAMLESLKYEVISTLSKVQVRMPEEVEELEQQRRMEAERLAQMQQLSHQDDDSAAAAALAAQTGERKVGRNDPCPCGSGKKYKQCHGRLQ
Chain of Sialic acid-binding Ig-like lectin 9 (Homo sapiens) (Q9Y336 whole entry): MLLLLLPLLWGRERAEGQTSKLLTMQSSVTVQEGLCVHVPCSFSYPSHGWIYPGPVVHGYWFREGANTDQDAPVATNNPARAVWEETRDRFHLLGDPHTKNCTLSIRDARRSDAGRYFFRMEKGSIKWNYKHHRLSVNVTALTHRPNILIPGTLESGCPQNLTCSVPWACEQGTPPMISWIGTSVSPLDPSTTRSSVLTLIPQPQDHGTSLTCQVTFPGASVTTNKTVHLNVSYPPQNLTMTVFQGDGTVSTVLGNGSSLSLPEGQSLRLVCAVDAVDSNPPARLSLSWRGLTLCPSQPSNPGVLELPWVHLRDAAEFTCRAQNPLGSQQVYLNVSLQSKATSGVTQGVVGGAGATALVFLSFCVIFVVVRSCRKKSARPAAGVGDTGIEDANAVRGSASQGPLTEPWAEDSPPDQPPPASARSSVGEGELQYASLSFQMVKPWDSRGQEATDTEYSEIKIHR
Chain of Chromo domain-containing protein 1 (Saccharomyces cerevisiae (strain ATCC 204508 / S288c) (Baker's yeast)) (P32657 whole entry, the tested form may be a part): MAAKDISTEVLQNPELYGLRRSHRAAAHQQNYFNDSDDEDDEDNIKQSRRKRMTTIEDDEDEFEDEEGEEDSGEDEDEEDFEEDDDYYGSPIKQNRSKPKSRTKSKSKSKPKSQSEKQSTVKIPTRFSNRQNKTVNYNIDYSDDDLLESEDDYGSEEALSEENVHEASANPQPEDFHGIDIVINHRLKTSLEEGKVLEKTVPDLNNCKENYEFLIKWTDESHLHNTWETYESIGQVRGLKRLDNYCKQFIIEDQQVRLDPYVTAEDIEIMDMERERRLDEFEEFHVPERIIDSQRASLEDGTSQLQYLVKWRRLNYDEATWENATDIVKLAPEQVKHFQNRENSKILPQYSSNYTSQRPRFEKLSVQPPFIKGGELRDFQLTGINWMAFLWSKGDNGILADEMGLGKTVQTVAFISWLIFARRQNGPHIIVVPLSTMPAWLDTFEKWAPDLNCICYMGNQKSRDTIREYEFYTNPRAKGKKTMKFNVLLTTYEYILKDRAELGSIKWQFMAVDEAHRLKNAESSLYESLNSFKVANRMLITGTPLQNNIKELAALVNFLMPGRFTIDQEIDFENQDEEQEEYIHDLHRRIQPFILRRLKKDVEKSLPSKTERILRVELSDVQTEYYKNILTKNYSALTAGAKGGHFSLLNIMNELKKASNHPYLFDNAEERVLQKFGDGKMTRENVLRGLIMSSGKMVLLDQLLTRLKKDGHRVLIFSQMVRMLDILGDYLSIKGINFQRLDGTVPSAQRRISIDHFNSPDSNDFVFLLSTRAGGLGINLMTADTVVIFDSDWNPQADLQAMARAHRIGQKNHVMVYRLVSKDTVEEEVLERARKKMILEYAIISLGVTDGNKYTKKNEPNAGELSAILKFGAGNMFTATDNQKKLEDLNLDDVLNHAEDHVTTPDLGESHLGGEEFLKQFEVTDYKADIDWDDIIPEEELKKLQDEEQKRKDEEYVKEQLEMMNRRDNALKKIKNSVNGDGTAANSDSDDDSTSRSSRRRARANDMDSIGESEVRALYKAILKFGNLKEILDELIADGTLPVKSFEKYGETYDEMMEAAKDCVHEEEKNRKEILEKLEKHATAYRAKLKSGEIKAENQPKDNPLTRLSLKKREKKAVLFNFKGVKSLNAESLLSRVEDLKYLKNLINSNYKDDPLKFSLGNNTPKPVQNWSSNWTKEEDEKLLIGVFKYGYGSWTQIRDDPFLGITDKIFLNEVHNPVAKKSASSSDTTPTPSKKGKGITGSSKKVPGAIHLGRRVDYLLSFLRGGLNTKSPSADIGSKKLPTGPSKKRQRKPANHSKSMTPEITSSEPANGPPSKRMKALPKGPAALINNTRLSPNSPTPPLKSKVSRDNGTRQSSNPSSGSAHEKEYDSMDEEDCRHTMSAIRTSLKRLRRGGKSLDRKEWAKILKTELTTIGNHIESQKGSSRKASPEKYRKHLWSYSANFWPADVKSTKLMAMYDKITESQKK

Take `COCC(=O)N1CC[C@H]2C[C@@H](c3nnc(C4CC4)o3)O[C@@H]2C1`: the Percent Effect was -5.18% in [1]; 18.7% in [2]; -7.93% in test [3]; 0.755% in [4]; 1.74% with Trypanosoma cruzi; -57.2% in [5]. The Percent Effect is 19.5% in test [6]; -2.44% in the test filed under Homo sapiens; 4.17% in [7]; 17.5% in test [8]; -6.39% in test [9].

For the molecule `CC(=O)NCCNC(=O)CN1CCN(Cc2nccn2C)C(C)C1` (stereo unspecified), the Percent Effect in [1] was -6.92%; in test [2], 0%; in test [3], -3.67%; in test [4], 14%; with Trypanosoma cruzi it was -0.836%; in [5], 0.185%. Also, the Percent Effect was -2.87% in test [6]; 0.801% in the test listed under Homo sapiens; 7.92% in test [7]; 6.1% in test [8]; 10% in test [9].

Consider `O=C(Cc1ccc2c(c1)CCO2)N1CCCCC1Cn1cccn1` (stereo unspecified), for which the Percent Effect was -5.85% in test [1]; 10.5% in test [2]; 0.878% in test [3]; 4.66% in test [4]; 2.24% in the test on Trypanosoma cruzi; -5.92% in [5]. The Percent Effect in test [6] is 7.19%; in the test listed under Homo sapiens, 7.18%; in test [7], 5.32%; in test [8] it was 7.79%; in test [9], -7.71%.

Take `CCOc1ccc(N2CCCN=C2NC(=O)c2cccc(Cl)c2)cc1`: the Percent Effect is -0.891% in test [1]; 5.2% in test [2]; 1.42% in test [3]; 2.2% in test [4]; -4.62% in the test with Trypanosoma cruzi; -13.8% in [5]. For the same molecule, the Percent Effect was found to be 14.6% in test [6]; 1.55% in the test listed under Homo sapiens; 3.23% in [7]; 13.6% in test [8]; 0.903% in test [9].

As to `O=C(c1ccncc1)N1CCC(O)(Cn2ccc3ccncc32)CC1`, the Percent Effect was -2.15% in test [1]; 6.76% in test [2]; 7.19% in test [3]; -2.13% in test [4]; -3.75% in the test on Trypanosoma cruzi; 0.232% in test [5]. For the same molecule, the Percent Effect in test [6] is 17.9%; in the test listed under Homo sapiens it was -0.964%; in test [7], 4.3%; in test [8] it was 9.09%; in test [9], -10.5%.

As for `Cc1nc(C)n(CC2CCCCN2CC(=O)Nc2cccnc2)n1` (stereo unspecified), the Percent Effect is -1.75% in [1]; 4.17% in test [2]; -8.52% in test [3]; 22% in [4]; 3.98% in the test on Trypanosoma cruzi; 9.71% in test [5]. The Percent Effect in test [6] was 8.25%; in the test listed under Homo sapiens it was -0.793%; in test [7] it was 5.26%; in [8], 10.3%; in [9], -2.02%.

Take `CCOCC(O)CN1CCN(C(=O)c2cnc3n[nH]c(C)c3c2)CC1` (stereo unspecified): the Percent Effect in test [1] was -4.29%; in test [2], 10.5%; in test [3], 1.79%; in test [4] it was 1.55%; in the test on Trypanosoma cruzi, 5.7%; in test [5], 1.44%. The Percent Effect in test [6] was 8.54%; in the test listed under Homo sapiens it was 10.1%; in test [7], 7.39%; in [8], 16.1%; in test [9], -0.703%.

Regarding `CCc1nc(CN2CCOC(Cn3nc(C)nc3C)C2)no1` (stereo unspecified), the Percent Effect in [1] was -1.49%; in test [2] it was 23.7%; in [3], 2.58%; in test [4], -7.19%; with Trypanosoma cruzi, -2.33%; in test [5], 4.32%. In addition, the Percent Effect in test [6] is 3.64%; in the test listed under Homo sapiens, 5.43%; in test [7], 8.37%; in test [8], 18.5%; in [9] it was -6.23%.

For the molecule `c1ccc(-c2cnc(CN3CCn4c(nnc4C4CC4)C3)o2)cc1`, the Percent Effect in [1] is 3.62%; in [2], 13.2%; in test [3], -0.492%; in test [4], 0.484%; in the test on Trypanosoma cruzi, -0.564%; in test [5], 6.9%. The Percent Effect in test [6] is 10%; in the test listed under Homo sapiens, 18.2%; in test [7], 6.37%; in [8], 17.1%; in test [9] it was -9.44%.

With `CCOc1ccnc(N2CCN(C(=O)c3cccc(C#N)c3)CC2)n1`, the Percent Effect is -7.73% in [1]; 13.2% in [2]; -3.41% in test [3]; 8.57% in test [4]; -1.77% in the test on Trypanosoma cruzi; -2.88% in test [5]. The Percent Effect was found to be 3.47% in [6]; 8.64% in the test listed under Homo sapiens; 2.46% in [7]; 11.1% in test [8]; 2.13% in [9].

For `Cc1cc(CN(C)C(=O)c2cc3c([nH]c2=O)CCCC3=O)no1`, the Percent Effect in [1] is -5.46%; in [2], 5.41%; in test [3], -1.63%; in [4], -1.13%; with Trypanosoma cruzi, -7.52%; in test [5], 5.73%. The Percent Effect in test [6] is -5.57%; in the test listed under Homo sapiens, 18%; in test [7] it was 0.99%; in test [8], 6.1%; in test [9] it was -0.0983%.
